Measurements published in PubChem BioAssay (NCATS).
Inconclusive results are not listed. Entries that show only a call come without a potency. Unmarked numbers belong to inactive results. The source made the active and inactive calls. Calls come from the whole dose curve; as a rule, active = well fitted cell-killing curve with a large enough effect; inconclusive = small, poorly fitted or top-dose-only effect, or effect the other way; inactive = flat fitted curve, though single readings scatter.

Each molecule was assayed on PA-1 (assay: Primary qHTS to identify gynecologic anti-cancer compounds using libraries of approved drugs and bioactive compounds (AID 1345084; note: nearly all actives have a fitted effect of over 55% in size)). Settings: Gynecologic cancer cell panel viability, ATPlite luminescence, 48 h; series mostly up to 57.5 µM.
Summary of the method: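 Five-point cytotoxicity, 48 h drug exposure at 37 C, 5% CO2, on cells seeded 16 h beforehand. ATP content read by ATPlite luminescence.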

| SMILES | Potency | activity change, negative = cytotoxicity |
| --- | --- | --- |
| CC1CCC2(C(=O)O)CCC3(C)C(=CCC4C5(C)C[C@@H](O)[C@@H](O)C(C)(CO)C5CCC43C)C2C1(C)O (stereo partly drawn) | inactive | – |
| C=C1CCC2[C@@](C)(C(=O)O)CCC[C@@]2(C)[C@@H]1CCc1ccoc1 (stereo partly drawn) | inactive | – |
| OCC1OC(Oc2cc(O)cc(/C=C/c3ccc(OC4OC(CO)C(O)C(O)C4O)cc3O)c2)C(O)C(O)C1O (stereo not drawn) | inactive | – |
| C/C=C(/C)C(=O)OC1C2OC2C2(CO2)C2C3OC(=O)C(C)C3CCC12C (stereo not drawn) | inactive | – |
| COc1cc(/C=C/C(=O)O[C@@H]2O[C@H](CO)[C@@H](O)[C@H](O)[C@H]2O)ccc1O | inactive | – |
| C[C@]1(O)CC[C@@H]2C(C(=O)O)=CO[C@@H](O[C@@H]3O[C@H](COC(=O)/C=C/c4ccc(O)c(O)c4)[C@@H](O)[C@H](O)[C@H]3O)[C@@H]21 | inactive | – |
| C=C[C@H]1[C@H](O[C@@H]2O[C@H](CO)[C@@H](O)[C@H](O)[C@H]2O)OC=C2C(=O)N3Cc4c([nH]c5ccccc5c4=O)[C@@H]3C[C@H]21 | inactive | – |
| COc1cc(O)c2c(c1Cl)CC(C)OC2=O (stereo not drawn) | inactive | – |
| Cc1ncc(Cl)cc1NCc1ccc(C(=O)NC(CC2CCCC2)C(=O)NC2CC2)s1 (stereo not drawn) | inactive | – |
| COC(=O)C1=CO[C@@H](O[C@@H]2O[C@H](CO)[C@@H](O)[C@H](O)[C@H]2O)[C@@H]2[C@@H](C)[C@@H](O)C(O)[C@H]12 (stereo partly drawn) | inactive | – |
| Cc1occc1C(=O)n1ccnc1 | inactive | – |
| COc1cccc(CNc2ccc(S(=O)(=O)Nc3nc4ccccc4s3)cc2)c1O | inactive | – |
| CC1(C)CC[C@]2(C(=O)O[C@@H]3O[C@H](CO[C@@H]4O[C@H](CO[C@@H]5O[C@H](CO)[C@H](O)[C@H](O)[C@H]5O)[C@@H](O)[C@H](O)[C@H]4O)[C@@H](O)[C@H](O[C@@H]4O[C@H](CO)[C@@H](O)[C@H](O)[C@H]4O)[C@H]3O)[C@H](O)C[C@]3(C)C(=CCC4[C@@]5(C)CC[C@H](O[C@@H]6OC[C@@H](O)[C@H](O)[C@H]6O)[C@@](C)(C(=O)O)C5CC[C@]43C)[C@@H]2C1 (stereo partly drawn) | – | 14% [at 6.55 µM] |
